Results published in paper PMC11006913.

How the values were obtained:
Test in all cases: PBM; 200 nM protein, PBS
Details in all cases: dsDNA, one strand shown
HESX1 [1] = molecular target: HESX1 (Homo sapiens, UniProt Q9UBX0 95-180, R165K)
SHOX [2] = molecular target: SHOX (Homo sapiens, UniProt O15266 103-189)
ALX4 = ALX4 (Homo sapiens, UniProt Q9H161 200-286, Q225E)
HESX1 [3] = molecular target: HESX1 (Homo sapiens, UniProt Q9UBX0 95-180)
MSX2 = MSX2 (Homo sapiens, UniProt P35548 130-214, R199I)
ALX1 [4] = molecular target: ALX1 (Homo sapiens, UniProt Q15699 118-204, L144V)
ALX3 [5] = molecular target: ALX3 (Homo sapiens, UniProt O95076 139-225, N203Q)
SHOX [6] = molecular target: SHOX (Homo sapiens, UniProt O15266 103-189, R173C)
ALX1 [7] = molecular target: ALX1 (Homo sapiens, UniProt Q15699 118-204, L144R)
ALX3 [8] = molecular target: ALX3 (Homo sapiens, UniProt O95076 139-225)
PROP1 [9] = molecular target: PROP1 (Homo sapiens, UniProt O75360 56-141)
HESX1 [10] = molecular target: HESX1 (Homo sapiens, UniProt Q9UBX0 95-180, R109Q)
PROP1 [11] = molecular target: PROP1 (Homo sapiens, UniProt O75360 56-141, R99H)
ALX3 [12] = molecular target: ALX3 (Homo sapiens, UniProt O95076 139-225, L168Q)
HESX1 [13] = molecular target: HESX1 (Homo sapiens, UniProt Q9UBX0 95-180, P111T)
ALX3 [14] = molecular target: ALX3 (Homo sapiens, UniProt O95076 139-225, L168V)
PROP1 [15] = molecular target: PROP1 (Homo sapiens, UniProt O75360 56-141, F88S)
HESX1 [16] = molecular target: HESX1 (Homo sapiens, UniProt Q9UBX0 95-180, F115L)
ALX1 [17] = molecular target: ALX1 (Homo sapiens, UniProt Q15699 118-204)
ALX3 [18] = molecular target: ALX3 (Homo sapiens, UniProt O95076 139-225, N203S)
Chain of ALX3 (Homo sapiens, UniProt O95076 139-225, N203S) (O95076 139-225 N203S): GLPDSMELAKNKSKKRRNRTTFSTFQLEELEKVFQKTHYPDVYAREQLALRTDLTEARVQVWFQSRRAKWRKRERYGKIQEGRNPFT

Chain of SHOX (Homo sapiens, UniProt O15266 103-189) (O15266 103-189): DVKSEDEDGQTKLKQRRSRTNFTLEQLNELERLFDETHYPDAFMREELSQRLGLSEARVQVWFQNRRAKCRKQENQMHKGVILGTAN
Chain of MSX2 (P35548 130-214 R199I): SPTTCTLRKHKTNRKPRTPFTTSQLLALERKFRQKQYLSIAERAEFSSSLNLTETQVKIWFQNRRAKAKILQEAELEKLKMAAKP
Chain of HESX1 (Homo sapiens, UniProt Q9UBX0 95-180, P111T) (Q9UBX0 95-180 P111T): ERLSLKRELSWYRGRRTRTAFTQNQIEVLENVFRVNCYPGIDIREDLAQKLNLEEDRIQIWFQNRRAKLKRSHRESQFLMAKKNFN
Chain of HESX1 (Homo sapiens, UniProt Q9UBX0 95-180) (Q9UBX0 95-180): as the sequence (Q9UBX0 95-180 P111T) above, with T17P counted along it
Chain of ALX1 (Homo sapiens, UniProt Q15699 118-204) (Q15699 118-204): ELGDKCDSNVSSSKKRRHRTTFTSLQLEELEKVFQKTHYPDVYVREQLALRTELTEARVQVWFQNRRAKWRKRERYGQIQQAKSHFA
Chain of PROP1 (Homo sapiens, UniProt O75360 56-141, F88S) (O75360 56-141 F88S): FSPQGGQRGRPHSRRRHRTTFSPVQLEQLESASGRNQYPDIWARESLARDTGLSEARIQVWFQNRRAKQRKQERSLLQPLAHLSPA
Chain of ALX1 (Homo sapiens, UniProt Q15699 118-204, L144R) (Q15699 118-204 L144R): as the sequence (Q15699 118-204) above, with L27R counted along it
Chain of SHOX (Homo sapiens, UniProt O15266 103-189, R173C) (O15266 103-189 R173C): as the sequence (O15266 103-189) above, with R71C counted along it
Chain of ALX3 (Homo sapiens, UniProt O95076 139-225) (O95076 139-225): as the sequence (O95076 139-225 N203S) above, with S65N counted along it
Chain of PROP1 (Homo sapiens, UniProt O75360 56-141, R99H) (O75360 56-141 R99H): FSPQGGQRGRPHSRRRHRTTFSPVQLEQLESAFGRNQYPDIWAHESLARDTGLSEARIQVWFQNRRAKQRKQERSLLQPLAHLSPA
Chain of HESX1 (Homo sapiens, UniProt Q9UBX0 95-180, R165K) (Q9UBX0 95-180 R165K): as the sequence (Q9UBX0 95-180 P111T) above, with T17P, R71K counted along it
Chain of ALX4 (Q9H161 200-286 Q225E): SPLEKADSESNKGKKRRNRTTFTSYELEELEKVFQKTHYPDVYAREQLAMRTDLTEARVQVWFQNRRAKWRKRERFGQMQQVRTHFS
Chain of ALX3 (Homo sapiens, UniProt O95076 139-225, L168Q) (O95076 139-225 L168Q): as the sequence (O95076 139-225 N203S) above, with L30Q, S65N counted along it
Chain of ALX3 (Homo sapiens, UniProt O95076 139-225, L168V) (O95076 139-225 L168V): as the sequence (O95076 139-225 N203S) above, with L30V, S65N counted along it
Chain of PROP1 (Homo sapiens, UniProt O75360 56-141) (O75360 56-141): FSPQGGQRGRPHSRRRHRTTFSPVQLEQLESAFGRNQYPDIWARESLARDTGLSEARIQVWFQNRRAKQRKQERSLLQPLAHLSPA
Chain of HESX1 (Homo sapiens, UniProt Q9UBX0 95-180, R109Q) (Q9UBX0 95-180 R109Q): as the sequence (Q9UBX0 95-180 P111T) above, with R15Q, T17P counted along it
Chain of ALX1 (Homo sapiens, UniProt Q15699 118-204, L144V) (Q15699 118-204 L144V): as the sequence (Q15699 118-204) above, with L27V counted along it
Chain of HESX1 (Homo sapiens, UniProt Q9UBX0 95-180, F115L) (Q9UBX0 95-180 F115L): as the sequence (Q9UBX0 95-180 P111T) above, with T17P, F21L counted along it
Chain of ALX3 (Homo sapiens, UniProt O95076 139-225, N203Q) (O95076 139-225 N203Q): as the sequence (O95076 139-225 N203S) above, with S65Q counted along it

Sequence	binding signal (HESX1 [1])	binding signal (SHOX [2])	binding signal (ALX4)	binding signal (HESX1 [3])	binding signal (MSX2)	binding signal (ALX1 [4])	binding signal (ALX3 [5])	binding signal (SHOX [6])	binding signal (ALX1 [7])	binding signal (ALX3 [8])	binding signal (PROP1 [9])	binding signal (HESX1 [10])	binding signal (PROP1 [11])	binding signal (ALX3 [12])	binding signal (HESX1 [13])	binding signal (ALX3 [14])	binding signal (PROP1 [15])	binding signal (HESX1 [16])	binding signal (ALX1 [17])	binding signal (ALX3 [18])
TCAATTAA	13.4 upbm affinity estimate (log intensity, higher = more binding, comparable within an allelic series)	12.4 upbm affinity estimate (log intensity, higher = more binding, comparable within an allelic series)	13.8 upbm affinity estimate (log intensity, higher = more binding, comparable within an allelic series)	13.2 upbm affinity estimate (log intensity, higher = more binding, comparable within an allelic series)	12.8 upbm affinity estimate (log intensity, higher = more binding, comparable within an allelic series)	12 upbm affinity estimate (log intensity, higher = more binding, comparable within an allelic series)	8.44 upbm affinity estimate (log intensity, higher = more binding, comparable within an allelic series)	9.85 upbm affinity estimate (log intensity, higher = more binding, comparable within an allelic series)	11.7 upbm affinity estimate (log intensity, higher = more binding, comparable within an allelic series)	12.7 upbm affinity estimate (log intensity, higher = more binding, comparable within an allelic series)	11.6 upbm affinity estimate (log intensity, higher = more binding, comparable within an allelic series)	9.91 upbm affinity estimate (log intensity, higher = more binding, comparable within an allelic series)	12 upbm affinity estimate (log intensity, higher = more binding, comparable within an allelic series)	11 upbm affinity estimate (log intensity, higher = more binding, comparable within an allelic series)	11.9 upbm affinity estimate (log intensity, higher = more binding, comparable within an allelic series)	10.5 upbm affinity estimate (log intensity, higher = more binding, comparable within an allelic series)	7.83 upbm affinity estimate (log intensity, higher = more binding, comparable within an allelic series)	7.87 upbm affinity estimate (log intensity, higher = more binding, comparable within an allelic series)	12.6 upbm affinity estimate (log intensity, higher = more binding, comparable within an allelic series)	8.6 upbm affinity estimate (log intensity, higher = more binding, comparable within an allelic series)
CCAATTAA	13.6 upbm affinity estimate (log intensity, higher = more binding, comparable within an allelic series)	12.7 upbm affinity estimate (log intensity, higher = more binding, comparable within an allelic series)	14.1 upbm affinity estimate (log intensity, higher = more binding, comparable within an allelic series)	13.5 upbm affinity estimate (log intensity, higher = more binding, comparable within an allelic series)	13.3 upbm affinity estimate (log intensity, higher = more binding, comparable within an allelic series)	12.2 upbm affinity estimate (log intensity, higher = more binding, comparable within an allelic series)	8.51 upbm affinity estimate (log intensity, higher = more binding, comparable within an allelic series)	10.3 upbm affinity estimate (log intensity, higher = more binding, comparable within an allelic series)	11.9 upbm affinity estimate (log intensity, higher = more binding, comparable within an allelic series)	12.9 upbm affinity estimate (log intensity, higher = more binding, comparable within an allelic series)	12 upbm affinity estimate (log intensity, higher = more binding, comparable within an allelic series)	10.8 upbm affinity estimate (log intensity, higher = more binding, comparable within an allelic series)	12.2 upbm affinity estimate (log intensity, higher = more binding, comparable within an allelic series)	11.2 upbm affinity estimate (log intensity, higher = more binding, comparable within an allelic series)	12.2 upbm affinity estimate (log intensity, higher = more binding, comparable within an allelic series)	10.8 upbm affinity estimate (log intensity, higher = more binding, comparable within an allelic series)	7.84 upbm affinity estimate (log intensity, higher = more binding, comparable within an allelic series)	8.43 upbm affinity estimate (log intensity, higher = more binding, comparable within an allelic series)	12.8 upbm affinity estimate (log intensity, higher = more binding, comparable within an allelic series)	8.7 upbm affinity estimate (log intensity, higher = more binding, comparable within an allelic series)
GGCAATTA	12.3 upbm affinity estimate (log intensity, higher = more binding, comparable within an allelic series)	11.7 upbm affinity estimate (log intensity, higher = more binding, comparable within an allelic series)	12.9 upbm affinity estimate (log intensity, higher = more binding, comparable within an allelic series)	12.4 upbm affinity estimate (log intensity, higher = more binding, comparable within an allelic series)	12.9 upbm affinity estimate (log intensity, higher = more binding, comparable within an allelic series)	11.4 upbm affinity estimate (log intensity, higher = more binding, comparable within an allelic series)	8.35 upbm affinity estimate (log intensity, higher = more binding, comparable within an allelic series)	9.38 upbm affinity estimate (log intensity, higher = more binding, comparable within an allelic series)	11 upbm affinity estimate (log intensity, higher = more binding, comparable within an allelic series)	12.2 upbm affinity estimate (log intensity, higher = more binding, comparable within an allelic series)	11.1 upbm affinity estimate (log intensity, higher = more binding, comparable within an allelic series)	8.87 upbm affinity estimate (log intensity, higher = more binding, comparable within an allelic series)	11.3 upbm affinity estimate (log intensity, higher = more binding, comparable within an allelic series)	10.3 upbm affinity estimate (log intensity, higher = more binding, comparable within an allelic series)	10.9 upbm affinity estimate (log intensity, higher = more binding, comparable within an allelic series)	9.79 upbm affinity estimate (log intensity, higher = more binding, comparable within an allelic series)	7.46 upbm affinity estimate (log intensity, higher = more binding, comparable within an allelic series)	7.6 upbm affinity estimate (log intensity, higher = more binding, comparable within an allelic series)	12 upbm affinity estimate (log intensity, higher = more binding, comparable within an allelic series)	8.36 upbm affinity estimate (log intensity, higher = more binding, comparable within an allelic series)
CCAGGTCC	6.37 upbm affinity estimate (log intensity, higher = more binding, comparable within an allelic series)			6.39 upbm affinity estimate (log intensity, higher = more binding, comparable within an allelic series)							6.63 upbm affinity estimate (log intensity, higher = more binding, comparable within an allelic series)	6.29 upbm affinity estimate (log intensity, higher = more binding, comparable within an allelic series)	6.65 upbm affinity estimate (log intensity, higher = more binding, comparable within an allelic series)		6.38 upbm affinity estimate (log intensity, higher = more binding, comparable within an allelic series)		6.38 upbm affinity estimate (log intensity, higher = more binding, comparable within an allelic series)	6.42 upbm affinity estimate (log intensity, higher = more binding, comparable within an allelic series)		
CAATTACC	12.7 upbm affinity estimate (log intensity, higher = more binding, comparable within an allelic series)	11.8 upbm affinity estimate (log intensity, higher = more binding, comparable within an allelic series)	12.9 upbm affinity estimate (log intensity, higher = more binding, comparable within an allelic series)	12.6 upbm affinity estimate (log intensity, higher = more binding, comparable within an allelic series)	12.7 upbm affinity estimate (log intensity, higher = more binding, comparable within an allelic series)	11.6 upbm affinity estimate (log intensity, higher = more binding, comparable within an allelic series)	8.27 upbm affinity estimate (log intensity, higher = more binding, comparable within an allelic series)	9.24 upbm affinity estimate (log intensity, higher = more binding, comparable within an allelic series)	11.3 upbm affinity estimate (log intensity, higher = more binding, comparable within an allelic series)	12.4 upbm affinity estimate (log intensity, higher = more binding, comparable within an allelic series)	11.3 upbm affinity estimate (log intensity, higher = more binding, comparable within an allelic series)	8.97 upbm affinity estimate (log intensity, higher = more binding, comparable within an allelic series)	11.5 upbm affinity estimate (log intensity, higher = more binding, comparable within an allelic series)	10.3 upbm affinity estimate (log intensity, higher = more binding, comparable within an allelic series)	10.9 upbm affinity estimate (log intensity, higher = more binding, comparable within an allelic series)	9.72 upbm affinity estimate (log intensity, higher = more binding, comparable within an allelic series)	7.4 upbm affinity estimate (log intensity, higher = more binding, comparable within an allelic series)	7.62 upbm affinity estimate (log intensity, higher = more binding, comparable within an allelic series)	12.4 upbm affinity estimate (log intensity, higher = more binding, comparable within an allelic series)	8.36 upbm affinity estimate (log intensity, higher = more binding, comparable within an allelic series)
